Data on six molecules can be found in PubChem BioAssay.

Structures are written as SMILES. Values joined by “and” are separate entries in the source; they are usually repeats but may differ in a detail not shown here. Equal entries are not always repeated. Records with an inconclusive call do not appear. Active and inactive are the calls of the source.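 The calls were made as follows, unless noted: active = mean z-score across replicates of 1.96 or higher in either the MELAS or the Rieske mutant cell line; inactive = the rest.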

As usually defined, the AC50 is the concentration giving half of the maximal activity seen. What is called inhibition is the drop in the measured response relative to a control, in per cent.

A short description of assay [1]: viability loss in pontine glioma line – cell-based, SU-DIPG-XXV, MIPE5.0, CellTiter-Glo, qHTS, dose response (AID 1347065; cut-off not given, nearly all actives have AC50 up to about 26 µM;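 also: cells exposed to compound for 48 hours before ATP readout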). The conditions noted are these: CellTiter-Glo ATP luminescence. For orientation: ATP-based viability assays read luminescence as a measure of living cells.
Assay [2] in a line: SU-DIPG-VI glioma cell viability, MIPE4.0 library, CellTiter-Glo luminescence, qHTS (AID 1347066; cut-off not given, nearly all actives have AC50 up to about 30 µM;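 also: cells exposed to compound for 48 hours before readout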). The conditions noted are these: CellTiter-Glo ATP luminescence.
The nature of assay [3]: JHH-DIPG-1 glioma cell viability, MIPE5.0 library, CellTiter-Glo luminescence, qHTS (AID 1347067; cut-off not given, nearly all actives have AC50 up to about 26 µM;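 also: cells exposed to compound for 48 hours before readout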). The note with it: JHH-DIPG-1 glioma viability, CellTiter-Glo ATP luminescence.
Assay [4] in a line: SU-DIPG-XXV glioma cell viability, MIPE5.0 library, qHTS (AID 1347068; cut-off not given, nearly all actives have IC50 up to about 30 µM). A general note: Quantitative high-throughput screening tests each substance at several concentrations.
A short description of assay [5]: phospholipid biosynthesis inhibitors in animal cells, primary screen, cell-based, LOPAC library, screen 4 (AID 1347384; call rule not given here). The conditions noted are these: phospholipid biosynthesis inhibition screen, at 10 µM.
Assay [6] can be described thus: survival rescue of mitochondrial mutant cells in low glucose, primary screen, MELAS cybrids, Rieske KO mouse fibroblasts, CellTiter-Glo (AID 1508586).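 Also: z relative to plate mean and SD of compound and empty wells.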
Assay [7] concerns the target NAD(+) hydrolase SARM1 (Homo sapiens) (UniProt Q6SZW1). The assay can be described thus: SARM1 TIR NADase inhibitors, cell lysate, NAD-Glo luminescence (AID 1508614;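 active = compound whose remaining NAD level is above about 45 nM, limit read from the data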;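 also: higher remaining NAD means stronger inhibition of SARM1 NADase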). The conditions noted are these: SAM-TIR HEK293T lysate NADase, at 1 µM, stronger effect = higher value.
In assay [8] the target is Mitogen-activated protein kinase 7 (Homo sapiens) (UniProt Q13164). The assay can be described thus: ERK5 transactivation activators in reporter cells, primary screen, cell-based, HTS (AID 1508626;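 active = luciferase signal above three times the same-plate solvent-only control wells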;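 also: luciferase driven by Gal4-ERK5 fusion binding five Gal4 sites before minimal TATA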). The conditions noted are these: HeLa Gal4-ERK5 transactivation, 18 h, at 5 µM, stronger effect = higher value.
Chain of Mitogen-activated protein kinase 7 (Homo sapiens) (Q13164 whole entry, looked up, the tested form may be a part): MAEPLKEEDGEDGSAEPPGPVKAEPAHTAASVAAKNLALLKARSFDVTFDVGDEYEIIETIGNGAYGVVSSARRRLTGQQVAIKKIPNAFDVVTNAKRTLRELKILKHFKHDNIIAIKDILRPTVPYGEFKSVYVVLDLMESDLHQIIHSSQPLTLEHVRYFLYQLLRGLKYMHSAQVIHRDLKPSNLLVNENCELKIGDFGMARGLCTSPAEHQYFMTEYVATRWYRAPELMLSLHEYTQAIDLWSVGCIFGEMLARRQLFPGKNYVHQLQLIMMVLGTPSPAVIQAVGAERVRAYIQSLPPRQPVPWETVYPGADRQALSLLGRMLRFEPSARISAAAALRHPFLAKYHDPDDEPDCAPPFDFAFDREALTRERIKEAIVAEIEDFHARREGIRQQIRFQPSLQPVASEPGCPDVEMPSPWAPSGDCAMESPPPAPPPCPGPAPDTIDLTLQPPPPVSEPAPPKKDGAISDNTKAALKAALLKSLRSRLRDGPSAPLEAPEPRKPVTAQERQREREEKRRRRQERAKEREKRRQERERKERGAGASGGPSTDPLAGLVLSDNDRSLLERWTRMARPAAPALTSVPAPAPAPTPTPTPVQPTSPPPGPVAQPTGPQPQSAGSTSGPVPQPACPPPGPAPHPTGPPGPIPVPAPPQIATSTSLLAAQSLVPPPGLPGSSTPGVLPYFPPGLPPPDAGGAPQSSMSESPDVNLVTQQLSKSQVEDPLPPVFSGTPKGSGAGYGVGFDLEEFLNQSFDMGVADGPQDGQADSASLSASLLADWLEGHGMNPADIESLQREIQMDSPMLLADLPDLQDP
Assay [9] can be described thus: viability rescue of complex I mutant cybrids, primary screen, cell-based, galactose medium, ATP luminescence (AID 1645843;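 active = z-score of at least 1.8 in each of two replicates, scored against plate mean and spread of sample wells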;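 also: positive z means more ATP and so rescue of galactose-driven cybrid death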). The conditions noted are these: complex I mutant cybrid cells, 72 h, stronger effect = higher value.
The nature of assay [10]: inhibitors of Cryptococcus chitosan production, flow cytometry, Cibacron Brilliant Red staining (AID 1347148; call rule not given here;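 also: compound exposure lasted three days at 37 degrees C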). The note with it: Cryptococcus neoformans chitosan, stronger effect = lower value; at 10 µM unless noted. (In general: In flow cytometry, cells or beads pass a laser one at a time.)
Assay [11] in a line: LFS_MB_P medulloblastoma growth inhibition, cell-based, chromothripsis tumors, cisplatin or BGB combos (AID 1671449; in the data active = inhibition above about 80%;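 also: cells exposed for 96 hours; 0% = vehicle DMSO and 100% = killing by high DMSO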). The note with it: LFS_MB_P medulloblastoma cells.
Assay [12] is described as follows: HDN33 neuroblastoma growth inhibition, cell-based, chromothripsis tumors, cisplatin or BGB combos (AID 1671450; in the data active = inhibition above about 80%;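 also: cells exposed to compound for four days; 0% = vehicle DMSO and 100% = cell killing by high DMSO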). The note with it: HDN33 neuroblastoma cells, stronger effect = higher value.
Assay [13] is described as follows: ICB984 medulloblastoma cell growth inhibition, synergistic combos for chromothripsis tumors, cisplatin or BGB combos (AID 1671451; call rule not given here;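 also: cells exposed for 96 hours before readout; 0% = vehicle DMSO and 100% = killing by high DMSO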). The note with it: ICB984 medulloblastoma cells, drug combinations, stronger effect = higher value.
The nature of assay [14]: LFS_MB_1R medulloblastoma cell growth inhibition, synergistic combos for chromothripsis tumors, cisplatin or BGB combos (AID 1671452; in the data active = inhibition above about 80%;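 also: cells exposed for 96 hours before readout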). The conditions noted are these: LFS_MB_1R medulloblastoma cells, stronger effect = higher value.
Assay [15] in a line: HTB85 osteosarcoma cell growth inhibition, synergistic combos for chromothripsis tumors, BGB or cisplatin IC20 combos (AID 1671453; in the data active = inhibition above about 80%;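 also: cells exposed for 96 hours before readout; 0% = vehicle DMSO and 100% = high DMSO killing control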). The conditions noted are these: HTB85 osteosarcoma cells, drug combinations, stronger effect = higher value.
Assay [16] is described as follows: CRL2098 osteosarcoma cell growth inhibition, synergistic combos for chromothripsis tumors, BGB or cisplatin IC20 combos (AID 1671454; in the data active = inhibition above about 80%;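 also: cells exposed for 96 h before readout; 0% = vehicle DMSO and 100% = killing by high DMSO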). The conditions noted are these: CRL2098 osteosarcoma cells, drug combinations, stronger effect = higher value.
Assay [17] can be described thus: HD-MB03 medulloblastoma cell growth inhibition, synergistic combos for chromothripsis tumors, BGB or cisplatin IC20 combos (AID 1671455; in the data active = inhibition above about 83%;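 also: 0% = vehicle DMSO and 100% = high DMSO as cytotoxic control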). The conditions noted are these: HD-MB03 medulloblastoma cells, stronger effect = higher value.
The mark [18] stands for this setting: MELAS cybrid survival, CellTiter-Glo 48 h, stronger effect = higher value.
Setting [19] is: Rieske KO mouse fibroblast survival, CellTiter-Glo 72 h.
[20] abbreviates: measured here: combination with BGB IC40, at 0.05 µM.

Chain of NAD(+) hydrolase SARM1 (Homo sapiens) (Q6SZW1 whole entry, looked up, the tested form may be a part): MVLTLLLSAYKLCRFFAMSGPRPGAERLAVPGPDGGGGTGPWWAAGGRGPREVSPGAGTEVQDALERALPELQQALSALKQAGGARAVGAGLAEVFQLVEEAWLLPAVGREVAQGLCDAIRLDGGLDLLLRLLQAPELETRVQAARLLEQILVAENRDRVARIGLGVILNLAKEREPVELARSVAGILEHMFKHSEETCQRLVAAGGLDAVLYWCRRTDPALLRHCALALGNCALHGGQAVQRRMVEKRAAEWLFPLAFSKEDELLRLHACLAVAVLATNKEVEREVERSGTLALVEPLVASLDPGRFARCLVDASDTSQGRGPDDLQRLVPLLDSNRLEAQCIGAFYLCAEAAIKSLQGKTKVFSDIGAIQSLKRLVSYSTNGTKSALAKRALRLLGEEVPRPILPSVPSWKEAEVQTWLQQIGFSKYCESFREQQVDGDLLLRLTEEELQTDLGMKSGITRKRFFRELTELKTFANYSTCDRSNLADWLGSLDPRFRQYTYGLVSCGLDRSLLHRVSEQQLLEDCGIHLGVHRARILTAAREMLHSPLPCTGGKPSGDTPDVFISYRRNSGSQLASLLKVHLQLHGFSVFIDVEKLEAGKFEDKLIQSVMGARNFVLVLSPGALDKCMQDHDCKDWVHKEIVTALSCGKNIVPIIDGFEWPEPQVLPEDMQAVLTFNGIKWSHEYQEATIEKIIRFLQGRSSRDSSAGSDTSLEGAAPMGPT

Regarding `Oc1ccc(C2CNCCc3c2cc(O)c(O)c3Cl)cc1` (stereo not drawn), the molecule was classed as inactive in [1], in [2], in [3], in assay [4] and in assay [5]. For the same molecule, the z-score in [6] (setting [18]) was 0.526 (inactive) and 0.283 (inactive); in assay [6] (setting [19]) it was -0.363 and -0.533. For the same molecule, the remaining NAD in [7] is 10 nM (inactive).
Consider `Cc1cc(C(C)(C)C)cc(C)c1CC1=NCCN1`, for which the call in assay [1], in [2], in assay [3], in [4] and in [5] was inactive. Further, the z-score in [6] (setting [18]) is 0.304 (inactive) and -0.439 (inactive) and 0.446 (inactive); in [6] (setting [19]), 0.616 and -0.336 and 0.511; in assay [9], -0.37 (inactive) and 0.085 (inactive). Also, in [7], the remaining NAD is 10 nM (inactive). Moreover, in assay [8], the luciferase signal was 44 AU (inactive).
For the molecule `CCCc1nc(C)c2c(=O)[nH]c(-c3cc(S(=O)(=O)N4CCN(CC)CC4)ccc3OCC)nn12`, the outcome in assay [1], in [3] and in assay [4] was inactive. In addition, the AC50 in assay [2] is 8.33 µM (active). Besides, the z-score in assay [6] (setting [18]) is -0.282 (inactive) and 1.61 (inactive) and 1.47 (inactive); in [6] (setting [19]) it was -1.38 and 1.33 and 1.06; in assay [9], 0.68 (inactive) and 0.485 (inactive). The remaining NAD in [7] is 18 nM (inactive). Also, the luciferase signal in [8] is 60 AU (inactive).
With `NS(=O)(=O)c1cc2c(cc1Cl)NC(C(Cl)Cl)NS2(=O)=O` (stereo not drawn), the outcome in assay [1], in assay [2], in [3] and in assay [4] was inactive. Besides, the z-score in [6] (setting [18]) is -0.307 (inactive) and 0.588 (inactive) and 0.372 (inactive); in [6] (setting [19]), 0.662 and 0.211 and -0.506; in [9] it was -0.19 (inactive). Also, the remaining NAD in assay [7] is 10 nM (inactive). For the same molecule, the luciferase signal in assay [8] is 48 AU (inactive).
As for `COc1ccc(C2CNC(=O)C2)cc1OC1CCCC1` (stereo not drawn), the result in assay [1], in assay [2], in assay [3], in [4] and in [5] was inactive. Moreover, in assay [10], the fold fluorescence is 10.1 [at 181.6 µM] (inactive). Besides, the remaining NAD in assay [7] is 10 nM (inactive). In addition, the luciferase signal in [8] is 72 AU (inactive).
As for `Nc1[nH]c(=O)ncc1F`, the molecule was classed as inactive in assay [1], in assay [2], in assay [3] and in assay [4]. Moreover, the z-score in assay [6] (setting [18]) was -0.163 (inactive) and 0.671 (inactive); in assay [6] (setting [19]), 0.841 and -0.221; in assay [9] it was 0.61 (inactive). Besides, the remaining NAD in [7] was 10 nM (inactive). Besides, the inhibition in assay [11] (at 0.5 µM, stronger effect = higher value) was 35.6% (inactive); in assay [11] (measured here: combination with BGB IC20, at 0.005 µM), -27.5%; in assay [11] (measured here: combination with BGB IC40, at 0.005 µM) it was -28.3%; in assay [11] (setting [20]) it was -22%; in assay [11] (measured here: combination with cisplatin, at 0.5 µM, stronger effect = higher value) it was 56.8%; in assay [11] (measured here: combination with cisplatin, at 5 µM, stronger effect = higher value) it was -29.9%. Moreover, the inhibition in assay [12] (BGB combo, at 5 µM) was -19.9%; in assay [12] (at 0.5 µM), -18.6% (inactive); in assay [12] (cisplatin combo, at 5 µM), -41.9%; in [12] (measured here: with BGB IC20 combination, at 0.5 µM) it was -4.48%; in [12] (measured here: with cisplatin IC20 combination, at 0.5 µM) it was -14.6%; in assay [12] (single agent, at 5 µM), 9.06%. Moreover, the inhibition in [13] (BGB IC20 combo, at 0.005 µM) was -28.5%; in assay [13] (BGB IC40 combo, at 0.005 µM), -43.6%; in [13] (BGB IC40 combo, at 0.05 µM) it was -8.87%; in assay [13] (at 0.5 µM), -40.6% (inactive); in [13] (cisplatin combo, at 0.05 µM), -8.87%; in [13] (cisplatin combo, at 0.5 µM), -57.1%. Also, the inhibition was -45.6% in assay [13] (cisplatin combo, at 5 µM); -3.48% in assay [13] (measured here: 5 uM single agent, at 5 µM); -37.2% (inactive) in assay [14] (at 0.5 µM); -0.509% in assay [14] (setting [20]); -34.6% in assay [14] (measured here: combination with cisplatin, at 0.5 µM); -0.132% in assay [14] (measured here: combination with cisplatin, at 5 µM). Besides, the inhibition is -19.7% (inactive) in [15] (at 0.5 µM); -43% in [15] (measured here: with BGB IC20, at 0.5 µM); -34% in assay [15] (measured here: with BGB IC20, at 5 µM); -6.71% in [15] (measured here: with cisplatin IC20, at 0.5 µM); -6.3% in [15] (measured here: with cisplatin IC20, at 5 µM); -19.7% in assay [15] (single agent, at 5 µM). Further, the inhibition is -73.3% (inactive) in assay [16] (at 0.5 µM); -56.9% in [16] (measured here: combination with BGB at IC20, at 0.5 µM); -90.3% in [16] (measured here: combination with cisplatin at IC20, at 0.5 µM); 5.78% (inactive) in assay [17] (at 0.5 µM); 2.74% in assay [17] (measured here: combo with BGB at IC20, at 0.5 µM); 10.4% in assay [17] (measured here: combo with cisplatin at IC20, at 0.5 µM).
